These results are taken from PubChem BioAssay AID2685 (National Center for Advancing Translational Sciences (NCATS), 2010).

The campaign covered roughly 320,000 compounds. About 2,100 (0.66%) were called active. About 53% were inconclusive and are not listed. Calls come from the whole dose curve; as a rule, active = well fitted inhibition curve with a large enough effect in the signal ratio, with a control signal flat (not every such curve was filed as active); inconclusive = small, poorly fitted or top-dose-only effect, or effect the other way, or a change in a side signal; inactive = flat fitted curve, though single readings scatter; the % refers to the signal ratio. The entries come from a sample that favours actives as a whole.
Potency is the fitted concentration of half-maximal effect.

The assay can be described thus: qHTS Assay for Lipid Storage Modulators in Drosophila S3 Cells.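 For cell number change: cells counted by Cell Tracker Red CMTPX staining in the red channel.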 For lipid storage change, negative = inhibition: % is set by controls: 0 for no effect and ±100 for the full control effect. To be noted: BODIPY lipid droplet fluorescence, 18-24 h, cells fed with added oleic acid; cell number change: measured here: cell count max response; series mostly up to 46.1 µM; lipid storage change, negative = inhibition: at the top concentration. An outline of the steps: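 Drosophila S3 cells loaded with oleic acid (400 uM, as added) and compounds at several concentrations; lipid droplets imaged by 488-nm laser-scanning cytometry, 500–530 nm intensity and object ratio to cell channel. Percent activity normalized to 20 uM Triacsin C.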
A general note: In qHTS, concentration-response curves come from the screen itself.
Take `COc1ccc(NC(=O)C(c2ccc(OC)cc2)N(C)C(=O)Cc2cccs2)cc1` (stereo not given): the “lipid storage change, negative = inhibition” value is 19.6% (inactive) and the cell number change is 9.03%. Take `COc1cccc(NC(=O)Cn2c3ccccc3c3nc4n(c(=O)c32)CCCS4)c1`: the call was inactive.

Regarding `COc1ccc(Cl)cc1NC(=O)COC(=O)CNC(=O)c1ccc([N+](=O)[O-])c(C)c1`, the “lipid storage change, negative = inhibition” value is -1.38% (inactive) and the cell number change was 7.48%. As for `CCN(C(=O)CN1CCN(c2cccc(Cl)c2)CC1)c1c(N)n(Cc2ccccc2)c(=O)[nH]c1=O`, the “lipid storage change, negative = inhibition” value is 8.94% (inactive) and the cell number change was -10%.

`O=C(NCc1ccc(F)cc1)c1cc2c(s1)CS(=O)(=O)C2`: the result was inactive and the cell number change was -3.83%. As for `O=C(Nc1ccc(S(=O)(=O)N2CCOCC2)cc1)c1ccccc1`, the “lipid storage change, negative = inhibition” value was -6.47% (inactive) and the cell number change amounted to -4.33%. In the case of `COc1cccc(NC(=O)CSc2nnnn2C2CCCC2)c1`, the Potency is 8.2 µM (active) and the cell number change turned out to be -5.13%. With `Cc1ccc(CC(=O)Nc2ncc([N+](=O)[O-])s2)cc1`, the “lipid storage change, negative = inhibition” value is -18.5% (inactive) and the cell number change came out at 2.17%. The corresponding values for `Cc1cccc(C)c1NC(=S)N(Cc1ccco1)C1CCN(C(C)C)CC1` are 4.29% (inactive) and 1.59%. The corresponding values for `Cc1ccc2ncnc(Nc3ccccc3)c2c1` are 8.18% (inactive) and -8.5%. As for `O=C(C1CSC2(c3ccc(F)cc3)CCC(=O)N12)N1CCCCCC1` (stereo not given), the Potency is 18.4 µM (active) and the cell number change came to -5.6%. Turning to `O=C(O)c1ccc(NC2=C(N3CCOCC3)C(=O)c3ccccc3C2=O)cc1`, the “lipid storage change, negative = inhibition” value was -9.76% (inactive) and the cell number change is -2.96%. On to `CCCCCCCCCCCCOC(=O)C[N+](C)(C)C`, for which the “lipid storage change, negative = inhibition” value is -4.89% (inactive) and the cell number change came out at -12.3%. `Cc1c(Br)cc(C(=O)O)c(C)c1C`: the Potency is 25.9 µM (active) and the cell number change turned out to be -29.4%.

In the case of `COc1cccc(-c2csc3nc[nH]c(=O)c23)c1`, the Potency is 20.6 µM (active).

`CCOCc1[nH]c(=S)[nH]c(=O)c1Cc1ccc(OCC)cc1`: the “lipid storage change, negative = inhibition” value was -24.1% (inactive) and the cell number change was found to be 9.42%. The corresponding values for `CCOC(=O)c1cc2c(=O)n3cccc(C)c3nc2n(CCCOC)c1=NC(=O)c1cccnc1` are -13.8% (inactive) and -8.27%. Turning to `Cc1cccc(/C=C/c2nc3ccccc3c(=O)[nH]2)c1`, the “lipid storage change, negative = inhibition” value is -2.08% (inactive) and the cell number change is -2.24%. The corresponding values for `O=C(Nc1cccc(S(=O)(=O)N2CCCCC2)c1)c1ccccn1` are 0.112% (inactive) and 20.1%. Take `CCOc1c(CNc2nnnn2C)cccc1OC`: the “lipid storage change, negative = inhibition” value is 5.04% (inactive) and the cell number change was 15.4%.

With `CCCS(=O)(=O)N1CCN(CCCc2ccccc2)CC1`, the “lipid storage change, negative = inhibition” value is 9.48% (inactive) and the cell number change turned out to be 6.21%.

As to `Cc1nc(C)c(C(=O)OCC(=O)NCc2ccccc2)s1`, the Potency is 1.16 µM (active) and the cell number change is 2.69%.

Take `CC(Oc1ccccc1)c1nnc(SCC(=O)NC2CC2)n1C` (stereo not given): the “lipid storage change, negative = inhibition” value was -12.4% (inactive) and the cell number change was 17.8%.

As for `Cc1ccc(S(=O)(=O)Nc2ccc3c(c2)nc(CCN2CCN(c4ccccn4)CC2)n3C)cc1`, the Potency is 16.4 µM (active) and the cell number change worked out at 24.4%. Turning to `COc1cccc(CNC(=O)CCCNS(=O)(=O)c2cccs2)c1`, the compound was called inactive and the cell number change is -2.45%.

In the case of `CC1(C)CC2CC(C)(CN2C(=O)Cc2ccccc2)C1` (stereo not given), the call was inactive and the cell number change was -11.2%. For `O=C(Cc1ccccc1)NNC(=O)c1ccc(NC(=O)c2ccccc2)cc1`, the “lipid storage change, negative = inhibition” value is -12.8% (inactive) and the cell number change is 27.8%. On to `Cc1ccsc1C(=O)OCC(=O)NC1CCCC1`, for which the Potency was 0.517 µM (active) and the cell number change turned out to be -11%. For `CC(=O)c1ccc(NC(=O)CCNS(=O)(=O)c2cccc3nonc23)cc1`, the Potency is 23.1 µM (active). Turning to `CCCCC[n+]1ccn(C2=C([O-])c3ccccc3C(=O)/C2=N\S(=O)(=O)c2ccc(Br)cc2)c1`, the “lipid storage change, negative = inhibition” value was -3.49% (inactive). For `CCO[C@@H]1OC(C(=O)N2CCN(Cc3ccc4c(c3)OCO4)CC2)=C[C@H](c2csc3ccccc23)[C@H]1CCCO`, the “lipid storage change, negative = inhibition” value is 1.93% (inactive) and the cell number change is -13%.

In the case of `CN(C)C(=O)C(NC(=O)c1ccccc1)=C(Cl)Cl`, the “lipid storage change, negative = inhibition” value was 15.3% (inactive). Regarding `N#Cc1ccc(CN2CCN(C(=O)CCNS(=O)(=O)c3ccc(F)c(Cl)c3)CC2)cc1`, the Potency is 20.6 µM (active) and the cell number change turned out to be -29%. For `CSc1cccc(NC(=O)C(C)NS(=O)(=O)c2ccc(F)cc2)c1` (stereo not given), the outcome was inactive.

As to `COc1ccc(-c2nc(/C=C3\C(C)=Nc4ccccc43)c(O)o2)cc1`, the “lipid storage change, negative = inhibition” value was -27.4% (inactive) and the cell number change is 8.93%.

Regarding `O=C(NCc1ccccn1)Nc1cc(Cl)cc(Cl)c1`, the “lipid storage change, negative = inhibition” value was -7.61% (inactive) and the cell number change is 7.72%. As to `COCCOC(=O)c1c(NC(=O)CN(C)c2ccccc2)sc(C(N)=O)c1C`, the “lipid storage change, negative = inhibition” value is -6.17% (inactive). For the compound `CC(=O)c1c(C)[nH]c(C(=O)OCC(=O)N2CC(=O)Nc3ccccc32)c1C`, the “lipid storage change, negative = inhibition” value is 20.9% (inactive) and the cell number change came to 17.6%. With `COc1ccc(/C=C2\SC(=S)N(N3CCOCC3)C2=O)c(OC)c1`, the “lipid storage change, negative = inhibition” value was 18% (inactive) and the cell number change was 7.5%. As for `CC(=O)Nc1cccc(NC(=O)c2cccc(OCc3ccccc3)c2)c1`, the “lipid storage change, negative = inhibition” value was 8.52% (inactive) and the cell number change was -0.179%.

Turning to `Cc1ccc(-c2nn(CC(=O)NC(C)c3ccccc3)c(=O)c3ccccc23)cc1` (stereo not given), the “lipid storage change, negative = inhibition” value is -5.81% (inactive). Still for that read-out and setting: in the case of `Cc1ccccc1NC(=O)c1sc(Cl)nc1C` it was 11.6% (inactive).

`O=C(O)CCCCCCCCCC[n+]1ccccc1`: the “lipid storage change, negative = inhibition” value was -6.38% (inactive) and the cell number change worked out at 3.19%. For the compound `O=c1c(Cc2c(F)cccc2Cl)c(O)ccn1Cc1ccc(F)cc1`, the compound was classed as inactive.

On to `Fc1ccc(NC(=S)N2CCCc3ccccc32)cc1`, for which the “lipid storage change, negative = inhibition” value was 7.56% (inactive) and the cell number change is -5.16%.
